Hits are enriched below; roughly 2.5% of the tested compounds scored in any of these assays.
CHT allo act: human CHT allosteric activation. Q9GZV3. CHT-expressing cells, membrane potential dye, choline EC20; hits give high values; LV-AA mutant CHT in HEK293 cells. B-score at 10 µM. 0.49% of 310,000 active. AID 488977;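 active = initial fluorescence not abnormally high and integrated response B-score, plate-corrected, over 3 SD above library mean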
PKA-R1A activ: activates the PKA-R1A holoenzyme complex; P00514+P68181; PKA-R1A dissociation, Cy5-IP20 fluorescence polarization; scaled: DMSO 0%, 113 µM cGMP 100%; activation, % at 11.4 µM; 0.083% of 340,000 active;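 active = percent activation above the mean of all tested compounds plus 3 SD, cut at about 19% in these data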;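 also: higher means more PKAc released from R1A so a rise in polarization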
CHT inh: human CHT choline transport inhibition; Q9GZV3; CHT-expressing cells, membrane potential dye, choline response; hits give low values; B-score at 10 µM; 0.86% of 310,000 active;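 active = B-score over 3 SD under the library average, and starting fluorescence ratio not unusually high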;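 also: choline stimulus applied at its EC90 after an EC20 pre-addition; B-score computed on integrated fluorescence ratio after choline addition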
ANO1 block: inhibitors of mouse TMEM16A calcium-activated chloride channel. Q8BHY3. HEK293 TMEM16A/YFP iodide influx fluorescence, ionomycin. normalized B-score (activity score, 25-100; higher = stronger inhibition) at 10 µM. 1.2% of 310,000 active;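 active = ratio plate-corrected score three or more library SD toward inhibition, starting fluorescence score within five deviations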;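 also: score derived from kinetic fluorescence span divided by baseline fluorescence per well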
Target sequence (Q8BHY3 whole entry, looked up): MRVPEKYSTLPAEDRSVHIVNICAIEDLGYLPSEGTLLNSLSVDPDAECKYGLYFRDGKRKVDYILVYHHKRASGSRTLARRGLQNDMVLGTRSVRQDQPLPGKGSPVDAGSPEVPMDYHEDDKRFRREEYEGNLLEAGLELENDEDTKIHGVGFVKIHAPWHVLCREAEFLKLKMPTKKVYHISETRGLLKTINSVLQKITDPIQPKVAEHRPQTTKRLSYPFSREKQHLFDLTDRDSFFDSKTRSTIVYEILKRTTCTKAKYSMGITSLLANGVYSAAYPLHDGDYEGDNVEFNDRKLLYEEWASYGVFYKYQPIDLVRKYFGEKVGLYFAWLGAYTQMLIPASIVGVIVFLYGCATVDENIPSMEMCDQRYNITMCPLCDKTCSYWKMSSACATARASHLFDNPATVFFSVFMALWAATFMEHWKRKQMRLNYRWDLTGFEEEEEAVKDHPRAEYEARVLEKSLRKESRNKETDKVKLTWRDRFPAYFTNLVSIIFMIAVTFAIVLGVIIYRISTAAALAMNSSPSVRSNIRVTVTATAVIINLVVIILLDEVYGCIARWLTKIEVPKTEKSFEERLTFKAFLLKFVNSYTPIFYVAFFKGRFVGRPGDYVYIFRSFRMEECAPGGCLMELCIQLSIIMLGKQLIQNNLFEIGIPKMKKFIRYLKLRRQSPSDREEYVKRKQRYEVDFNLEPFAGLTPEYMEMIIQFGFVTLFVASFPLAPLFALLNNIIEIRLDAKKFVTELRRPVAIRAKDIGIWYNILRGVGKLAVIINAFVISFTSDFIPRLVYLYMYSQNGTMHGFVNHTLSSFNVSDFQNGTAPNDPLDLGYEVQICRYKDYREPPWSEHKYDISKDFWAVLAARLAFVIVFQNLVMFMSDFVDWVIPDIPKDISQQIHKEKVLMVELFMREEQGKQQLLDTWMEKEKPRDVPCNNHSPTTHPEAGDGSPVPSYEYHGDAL
TMEM16A act: mouse TMEM16A channel activation, primary screen; B-score at 10 µM; HEK293 TMEM16A/YFP-H148Q/I152L, iodide quench fluorescence; hits give low values; Q8BHY3; 0.3% of 340,000 active;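 active = fluorescence-ratio B-score plate-corrected deviation score at least 3 library SD below zero, with starting fluorescence score within 5 deviations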;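 also: channel opened by trigger with iodide after compound preincubation; score built on the fluorescence ratio of max minus min over baseline; more negative score means more quench and so TMEM16A activation or potentiation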
PKA-R2B act: PKA-R2B complex activation. P22694+P31323. PKA-R2B holoenzyme dissociation, Cy5-IP20 fluorescence polarization; R2B truncated from residue 108, S112A mutant; 0% DMSO only, 100% 113 µM cGMP. activation, % at 11.4 µM. 0.079% of 340,000 active;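 active = activation above a cutoff set at the mean over all compounds plus 3 SD, cut at about 18% in these data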;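 also: higher means more holoenzyme dissociation and a rise in polarization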
TMEM16A reconf: TMEM16A (mouse) chloride channel inhibition, re-confirmation | 39% of 2,300 active | AID 652189 | HEK293 TMEM16A/YFP-H148Q, iodide quench fluorescence; ionomycin added to raise cell calcium | shares compounds with ANO1 block | inhibition, % at 10 µM;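 active = mean duplicate percent inhibition, scaled so buffer wells are 0 and the reference blocker 100, over three buffer SD above buffer mean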
HEK293 Ca mobil: calcium mobilization counter-screen hit for TMEM16A inhibitor series. calcium response (% of ionomycin), % at 10 µM. shares compounds with ANO1 block. TMEM16A/YFP HEK293, Fluo4 calcium mobilization. 2% of 2,300 active;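 active = duplicate-averaged calcium signal over 20% of the ionomycin maximum, relative to buffer baseline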;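 also: each well's signal is peak minus trough fluorescence divided by its pre-addition baseline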
Parental YFP cnt: counter-screen for TMEM16A inhibitors: effect in parental YFP-HEK293 cells; shares compounds with ANO1 block; iodide YFP quench, ionomycin; YFP ratio F(max-min)/F0 at 10 µM; 2,300 tested, under 10 active; AID 652233;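 active = yellow fluorescent protein signal ratio exceeding the buffer control mean by over 5 SD of those controls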;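 also: ratio is mean of duplicate wells from kinetic YFP trace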
ClC-1 rat inh: rat ClC-1 inhibition, TMEM16A specificity screen. shares compounds with ANO1 block. CHO ClC-1-YFP, iodide influx fluorescence quench; iodide control reads 0, buffer control 100. ratio percent, % at 10 µM. 2,300 tested, under 10 active. AID 652236;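 active = duplicate-mean ratio percent above the mean of iodide-only control wells, which defines zero, plus 5 of their SD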;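 also: higher percent means stronger block of ClC-1 iodide influx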
Of the large screens only hits and unclear results are named; the others gave an inactive call (follow-up assays come after a bar, where shown).

CCN(CC)c1ccc(N=Cc2c(O)n(-c3ccc(Cl)cc3)c(=O)[nH]c2=O)cc1	none | TMEM16A reconf inactive | HEK293 Ca mobil inactive | Parental YFP cnt inactive | ClC-1 rat inh inactive
c1cc(CNCCc2ccc3c(c2)OCO3)ccn1	none
COC(=O)C1=C(c2cccc(OC)c2OC)C[C@@H]2CC[C@H]1N2C(=O)NCCS(C)=O (stereo partly drawn)	ANO1 block 100 | TMEM16A reconf inactive | HEK293 Ca mobil inactive | Parental YFP cnt inactive | ClC-1 rat inh inactive
CC1CC(C)CN(C(=O)COC(=O)c2cn(C)c3ccccc23)C1 (stereo not drawn)	none (no result: CHT allo act, CHT inh, ANO1 block)
Cn1nc(-c2ccc(OCC(=O)N3CCN(Cc4ccccc4)CC3)cc2)c2ccccc2c1=O	ANO1 block 100 | TMEM16A reconf 20% | HEK293 Ca mobil inactive | Parental YFP cnt inactive | ClC-1 rat inh inactive
O=c1[nH]c(=O)n(CCC2=CCCCC2)c(O)c1C=NC1CCN(Cc2ccccc2)CC1	ANO1 block 25 | TMEM16A reconf inactive | HEK293 Ca mobil inactive | Parental YFP cnt inactive | ClC-1 rat inh inactive
CCOC(=O)C1SC2(C(F)(F)F)CC1(O)c1c(C)cc(C)nc1O2 (stereo not drawn)	ANO1 block 25 | TMEM16A reconf inactive | HEK293 Ca mobil inactive | Parental YFP cnt inactive | ClC-1 rat inh inactive
Cc1cc2c(C(F)(F)F)cc(=O)oc2c2c1NCCC2	none | TMEM16A reconf 18% | HEK293 Ca mobil 30% | Parental YFP cnt inactive | ClC-1 rat inh inactive
Cc1ccsc1C(=O)C1CCCN(Cc2cccn2-c2ccccn2)C1 (stereo not drawn)	none
O=c1ccc2cc3ccoc3c(O)c2o1	none (no result: CHT allo act, CHT inh, ANO1 block)
c1ccc(CCN2CCC(N3CCN(c4ccccc4)CC3)CC2)cc1	ANO1 block 25 | TMEM16A reconf inactive | HEK293 Ca mobil inactive | Parental YFP cnt inactive | ClC-1 rat inh inactive
O=C(Nc1ccc(C(F)(F)F)cc1)c1cccn(Cc2ccc3c(c2)OC(F)(F)O3)c1=O	ANO1 block 25 | TMEM16A reconf inactive | HEK293 Ca mobil inactive | Parental YFP cnt inactive | ClC-1 rat inh inactive
Cc1cc(/C=C2\C(=O)NC(=O)N(C)C2=O)c(C)n1-c1ccc2c(c1)OCO2	none
